Test [1] addresses Estrogen receptor beta (Homo sapiens) (UniProt Q92731). In words: qHTS assay to identify small molecule agonists of the estrogen receptor beta (ER-beta) signaling pathway (AID 1259377; active = well fitted activation curve with a large enough effect in the signal ratio in the repeat runs, not every such curve was filed as active; the % refers to the signal ratio). The essentials: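 HEK293T ER-beta-UAS-bla; 2% charcoal-stripped FBS; cells pre-incubated 6 hr, compound 16 hr, 37C/5% CO2; LiveBLAzer B/G FRET substrate 2 h RT; fluorescence intensity read.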
(Quantitative high-throughput screening tests each substance at several concentrations.)

Test [2] shares this target. In words: qHTS assay to identify small molecule antagonists of the estrogen receptor beta (ER-beta) signaling pathway (AID 1259378; active = well fitted inhibition curve with a large enough effect in the signal ratio in the repeat runs, not every such curve was filed as active; the % refers to the signal ratio). The essentials: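 Antagonist mode: compounds added to beta-lactamase reporter HEK293T ER-beta-UAS cells stimulated with E2 (1nM final), 16 hr at 37C. LiveBLAzer B/G FRET substrate, 2 hours room temperature, fluorescence read-out.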
Test [3] can be described thus: qHTS assay to identify small molecule agonists of the estrogen receptor beta (ER-beta) signaling pathway - cell viability counter screen (AID 1259380). Also: nearly all actives have a fitted effect of over 30% in size. Also: potency is read from the fitted curve at half-maximal effect. Put shortly: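 CellTiter-Glo read, 30 min RT, same wells as bla assay; cells ER-beta-UAS-bla HEK293T; 16 hr compound, 37C; medium 2% charcoal-stripped FBS.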
The nature of test [4]: qHTS assay to identify small molecule antagonists of the estrogen receptor beta (ER-beta) signaling pathway - cell viability counter screen (AID 1259382).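 Also: HEK293T cells carrying ER-beta-UAS-bla reporter stimulated with estradiol; series mostly up to about 92 µM; nearly all actives have a fitted effect of over 55% in size.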 The essentials: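 In this multiplexed counter screen, cells were seeded at 2,000 per well in medium with 2% charcoal-stripped FBS and incubated 6 hr before compound and 1nM final E2 were added. Sixteen hours later, ATP-based luminescence reported viability.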

Test [5] has as its target Estrogen receptor (Homo sapiens) (UniProt P03372). In words: qHTS assay to identify small molecule agonists of the estrogen receptor alpha (ER-alpha) signaling pathway in the presence of an antagonist (AID 1259383; calls by dose curve; also: nearly all actives have a fitted effect of over 15% in size; also: potency is read from the fitted curve at half-maximal effect; as to activation: top concentration of the series differs between compounds). The essentials: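 Stably transfected VM7Luc4E2 reporter cells, kept 5 days in charcoal-stripped serum, received ICI-182,780 at 10.0nM final before compound addition. Following 22hr incubation at 37C and 5% CO2, luciferase signal was read by luminescence.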

A short description of test [6]: qHTS assay to identify small molecule agonists or antagonists of the thyroid stimulating hormone receptor (TSHR) signaling pathway - wild type cell line counter screen (AID 1259384; calls by dose curve). The essentials:
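Counter screen in untransfected Hek293: compounds (15-point titration, triplicate) plus phosphodiesterase inhibitor Ro20-1724 added after 18 h plating; 30 min RT. Intracellular cAMP via competitive d2/cryptate immunoassay, 1 h incubation.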

Test [7] concerns the target Thyrotropin receptor (Homo sapiens) (UniProt P16473). In words: qHTS assay to identify small molecule antagonists of the thyroid stimulating hormone receptor (TSHR) signaling pathway (AID 1259385; calls by dose curve; also: nearly all actives have a fitted effect of over 20% in size). Put shortly:
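Antagonist mode: compound-treated TSHR-expressing HEK293 cells were stimulated with 1.5 ng/mL TSH (final) in presence of Ro20-1724 for 30 min at RT. HTRF cAMP detection after 1 h; each compound tested at 15 concentrations, triplicate.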

Test [8] can be described thus: qHTS assay to identify small molecule agonists of the estrogen receptor alpha (ER-alpha) signaling pathway in the presence of an antagonist - cell viability counter screen (AID 1259386).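 Also: cells exposed to compounds for 22 h at 37 °C before the viability read; nearly all actives have a fitted effect of over 30% in size.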 Also: potency is read from the fitted curve at half-maximal effect. The essentials: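 Viability counter screen using VM7Luc4E2 (full-length ER-alpha, four ERE-luciferase). The cells were treated with compounds alongside ICI-182,780 10.0nM for 22hr, and live-cell protease fluorescence was quantified with CellTiter-Fluor.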

The target of test [9] is Androgen receptor (Homo sapiens) (UniProt P10275). The experiment in a line: qHTS assay to identify small molecule agonists of the androgen receptor (AR) signaling pathway in the presence of an antagonist (AID 1259381; calls by dose curve; also: nearly all actives have a fitted effect of over 15% in size). Put shortly:
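Test compounds at 15 concentrations were incubated for 16hr with MDA-kb2 reporter cells in presence of 3.0uM nilutamide (final). Signal: ONE-Glo luciferase luminescence.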

Test [10] is described as follows: qHTS assay to identify small molecule agonists of the androgen receptor (AR) signaling pathway in the presence of an antagonist - cell viability counter screen (AID 1259379).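 Also: MDA-kb2 human breast cancer cells carrying an MMTV luciferase reporter; series mostly up to about 92 µM; nearly all actives have a fitted effect of over 25% in size.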 The essentials: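 Seed MDA-kb2 at 3,000 cells/well; incubate 5 hr, 37C, 0% CO2. Add nilutamide to 3.0uM final, then pin compounds at 15 concentrations. Incubate 16 hr. Add CellTiter-Fluor at 15 hr, read fluorescence after 1 hr.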

This is an account of results in PubChem BioAssay (Tox21).

SMILES strings stand for the structures. “And” between values parts separate entries of the source, which are not always exact repeats. Equal entries are not always repeated. Inconclusive results are not listed. A structure can be active in one record and inactive in another. The source made the active and inactive calls. Unless noted, calls follow the shape of the dose curve; as a rule, active = well fitted curve in the direction sought with a large enough effect in the repeat runs; inconclusive = weak or mixed curves; inactive = no such curve, though single readings can be large; an effect the other way counts as inactive or inconclusive.

Estrogen receptor beta (Homo sapiens), sequence (Q92731 whole entry, looked up): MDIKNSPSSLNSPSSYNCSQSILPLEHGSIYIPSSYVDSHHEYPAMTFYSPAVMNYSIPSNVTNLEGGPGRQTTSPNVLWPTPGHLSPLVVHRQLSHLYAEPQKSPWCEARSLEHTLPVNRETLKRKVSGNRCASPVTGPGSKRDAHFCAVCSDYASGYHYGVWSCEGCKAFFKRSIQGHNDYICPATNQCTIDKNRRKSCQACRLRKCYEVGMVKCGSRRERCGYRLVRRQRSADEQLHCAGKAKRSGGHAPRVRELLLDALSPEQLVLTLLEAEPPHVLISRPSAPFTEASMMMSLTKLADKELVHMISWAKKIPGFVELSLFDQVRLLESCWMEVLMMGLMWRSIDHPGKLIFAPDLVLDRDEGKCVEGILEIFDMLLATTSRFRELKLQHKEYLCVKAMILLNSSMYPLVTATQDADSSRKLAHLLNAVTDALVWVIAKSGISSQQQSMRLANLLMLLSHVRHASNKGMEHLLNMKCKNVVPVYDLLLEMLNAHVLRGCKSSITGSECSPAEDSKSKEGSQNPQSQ
Estrogen receptor (Homo sapiens), sequence (P03372 whole entry, looked up): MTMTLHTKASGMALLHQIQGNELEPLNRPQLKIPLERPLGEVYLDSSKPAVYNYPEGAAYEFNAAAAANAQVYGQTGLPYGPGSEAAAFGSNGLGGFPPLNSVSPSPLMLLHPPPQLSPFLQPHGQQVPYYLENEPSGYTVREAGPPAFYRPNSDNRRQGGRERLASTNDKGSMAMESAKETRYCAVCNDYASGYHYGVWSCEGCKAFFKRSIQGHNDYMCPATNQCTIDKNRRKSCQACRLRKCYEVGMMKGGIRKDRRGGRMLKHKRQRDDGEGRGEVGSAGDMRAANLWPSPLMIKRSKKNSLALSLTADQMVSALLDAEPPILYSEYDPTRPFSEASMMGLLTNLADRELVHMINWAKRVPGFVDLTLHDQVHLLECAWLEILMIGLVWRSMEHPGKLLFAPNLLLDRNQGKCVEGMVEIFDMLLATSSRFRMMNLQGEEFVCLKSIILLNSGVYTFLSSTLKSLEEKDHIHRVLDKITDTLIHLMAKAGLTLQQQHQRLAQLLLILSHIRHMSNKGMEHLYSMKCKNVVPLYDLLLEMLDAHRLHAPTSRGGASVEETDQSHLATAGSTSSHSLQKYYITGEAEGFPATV
Androgen receptor (Homo sapiens), sequence (P10275 whole entry, looked up): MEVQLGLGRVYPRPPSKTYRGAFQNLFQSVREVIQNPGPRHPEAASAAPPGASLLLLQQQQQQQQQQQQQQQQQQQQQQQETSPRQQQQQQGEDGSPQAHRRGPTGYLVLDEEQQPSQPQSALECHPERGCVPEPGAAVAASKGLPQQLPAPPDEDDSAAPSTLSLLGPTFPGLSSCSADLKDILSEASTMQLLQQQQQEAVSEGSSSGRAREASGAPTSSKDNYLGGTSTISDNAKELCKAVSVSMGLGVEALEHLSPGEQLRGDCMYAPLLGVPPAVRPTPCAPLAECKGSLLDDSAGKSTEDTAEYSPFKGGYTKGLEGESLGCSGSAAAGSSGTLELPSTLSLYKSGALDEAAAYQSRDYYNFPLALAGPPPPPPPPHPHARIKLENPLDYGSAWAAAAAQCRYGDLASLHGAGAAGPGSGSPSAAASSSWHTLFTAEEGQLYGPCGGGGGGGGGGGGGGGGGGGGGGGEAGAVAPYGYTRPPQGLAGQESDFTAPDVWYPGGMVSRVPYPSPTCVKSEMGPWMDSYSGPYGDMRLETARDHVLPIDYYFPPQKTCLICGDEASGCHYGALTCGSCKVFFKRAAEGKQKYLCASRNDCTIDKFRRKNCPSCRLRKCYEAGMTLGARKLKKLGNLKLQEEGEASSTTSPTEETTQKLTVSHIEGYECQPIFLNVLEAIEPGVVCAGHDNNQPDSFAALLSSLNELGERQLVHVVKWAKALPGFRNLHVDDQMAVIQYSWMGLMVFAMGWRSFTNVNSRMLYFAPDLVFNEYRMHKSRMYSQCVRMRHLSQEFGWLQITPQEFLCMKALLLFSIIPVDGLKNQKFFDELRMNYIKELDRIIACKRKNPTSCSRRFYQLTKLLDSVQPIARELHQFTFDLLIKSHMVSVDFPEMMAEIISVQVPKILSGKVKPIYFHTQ
Thyrotropin receptor (Homo sapiens), sequence (P16473 whole entry, looked up): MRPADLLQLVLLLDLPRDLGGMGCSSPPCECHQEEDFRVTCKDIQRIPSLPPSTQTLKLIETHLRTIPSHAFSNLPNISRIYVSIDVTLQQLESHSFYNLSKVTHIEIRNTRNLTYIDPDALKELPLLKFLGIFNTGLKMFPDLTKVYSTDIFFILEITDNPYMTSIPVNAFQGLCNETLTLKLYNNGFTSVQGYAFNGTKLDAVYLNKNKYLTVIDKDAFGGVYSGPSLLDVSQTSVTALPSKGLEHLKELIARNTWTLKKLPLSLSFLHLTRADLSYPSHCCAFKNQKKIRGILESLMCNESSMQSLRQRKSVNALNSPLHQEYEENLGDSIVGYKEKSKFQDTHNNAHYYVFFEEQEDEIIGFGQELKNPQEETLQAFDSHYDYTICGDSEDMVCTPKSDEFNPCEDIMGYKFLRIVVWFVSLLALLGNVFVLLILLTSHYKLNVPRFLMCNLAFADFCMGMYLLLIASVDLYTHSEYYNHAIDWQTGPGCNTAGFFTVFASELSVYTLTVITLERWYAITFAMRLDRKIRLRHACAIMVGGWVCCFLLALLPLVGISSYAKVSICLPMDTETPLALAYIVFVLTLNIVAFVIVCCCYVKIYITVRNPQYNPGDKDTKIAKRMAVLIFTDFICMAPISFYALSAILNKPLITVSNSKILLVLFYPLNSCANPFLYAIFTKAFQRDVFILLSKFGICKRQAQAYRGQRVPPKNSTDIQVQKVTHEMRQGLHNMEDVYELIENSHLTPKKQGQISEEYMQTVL

In the case of `CC(C)=CCC/C(C)=C/C=O`, the Potency entry in [1], in test [2], in test [3], in [4], in [5] and in test [6] was “inactive” each time. Besides, the Potency result in test [7] and in [8] was “inactive” each time.

For `CC(C)(CO)CO`, the Potency result in test [1], in test [2], in [3], in test [4], in [5] and in test [7] was “inactive” in each case. Also, in test [8], the Potency entry is “inactive”. Also, the outcome in test [9] was inactive.

`CCCCCNCCCCC`: the Potency entry in [1], in test [2], in [3], in [4], in test [6] and in [7] was “inactive” in each case. The Potency entry in test [8] was “inactive”.

`CCCCC(CC)COC(=O)c1ccc(C(=O)OCC(CC)CCCC)cc1` (stereo not drawn): the Potency result in test [10], in test [3], in test [4] and in [8] was “inactive” each time. The outcome in [9] was inactive.

On to `CC(=O)OC/C=C(\C)CCC=C(C)C`, for which the Potency result in test [10], in test [3], in [4], in [5], in test [6] and in [7] was “inactive” in each case. For the same compound, the Potency result in test [8] is “inactive”.

As to `COCN(COC)c1nc(N(COC)COC)nc(N(COC)COC)n1`, the Potency result in [1], in [2], in test [3], in test [4], in test [5] and in [7] was “inactive” in each case. For the same compound, in test [8], the Potency result was “inactive”.

As for `Cc1cc(CC(=O)O)n(C)c1C(=O)c1ccc(Cl)cc1`, the Potency entry in [1], in test [2], in test [3], in [4], in test [7] and in test [8] was “inactive” in each case.

Regarding `CC/C(C)=N/O`, the Potency entry in test [1], in [2], in test [3], in test [4], in test [7] and in test [8] was “inactive” each time.

With `OB(O)O`, the Potency result in [10], in test [3], in test [4], in test [5], in [6] and in test [7] was “inactive” throughout. For the same compound, in [8], the Potency entry was “inactive”.

Take `C[Si](C)(C)N[Si](C)(C)C`: the Potency result in [1], in test [2], in [3], in test [4], in [5] and in [6] was “inactive” in each case. Further, the Potency result in test [7] and in test [8] was “inactive” each time.

With `CN1Cc2c(N)cccc2C(c2ccccc2)C1` (stereo not drawn), the Potency result in [1], in test [2], in [3], in test [4], in test [7] and in [8] was “inactive” in each case.

Consider `CCOC(=O)c1ccc(O)cc1`, for which the Potency result in test [2], in test [3], in [4], in [5], in [6] and in test [7] was “inactive” in each case. Moreover, in [8], the Potency result is “inactive”.

Consider `COC(=O)OC`, for which the Potency entry in test [1], in [2], in test [10], in [3], in [4] and in [7] was “inactive” in each case. In [8], the Potency entry was “inactive”.

On to `CCCCCC(C)=O`, for which the Potency result in test [1], in test [2], in test [3], in [4] and in test [8] was “inactive” in each case.

Take `CC(C)c1ccc(C(C)C)cc1`: the Potency entry in test [1], in test [2], in test [3], in [4], in test [5] and in test [6] was “inactive” in each case. For the same compound, the Potency entry in test [7] and in test [8] was “inactive” in each case.

Take `NC(=O)NC(N)=O`: the Potency entry in [1], in test [2], in test [3], in test [4], in [5] and in [7] was “inactive” each time. In addition, in test [8], the Potency result is “inactive”.

With `NCCNCCNCCN`, the Potency entry in test [2], in test [10], in [3], in test [4], in test [6] and in test [7] was “inactive” throughout. Also, in [8], the Potency entry is “inactive”.

`O=[N+]([O-])c1cc(C(F)(F)F)ccc1Cl`: the Potency entry in test [1], in test [2], in test [3], in test [4], in test [6] and in [7] was “inactive” each time. Further, the Potency result in test [8] was “inactive”. The result in test [9] was inactive.

`COc1ccc(N)c(OC)c1`: the Potency result in [10], in [4], in [5], in [6], in test [7] and in test [8] was “inactive” in each case. Besides, the Potency result in test [3] is “inactive and 54.5 µM (active)”.

For `Cc1ccncc1`, the Potency entry in [1], in test [2], in test [3], in test [4], in [5] and in test [6] was “inactive” each time. Besides, the Potency entry in test [7] and in test [8] was “inactive” in each case.

With `CCCCCCC(=O)O`, the Potency entry in test [1], in test [2], in test [3], in [4], in test [5] and in test [6] was “inactive” each time. In addition, the Potency result in test [7] and in test [8] was “inactive” throughout.

Take `C[n+]1ccn(CCO)c1`: the Potency entry in test [1], in test [2], in [3], in test [4] and in test [8] was “inactive” each time.

As for `O=[N+]([O-])c1ccccc1C(F)(F)F`, the Potency entry in test [1], in test [2], in test [3], in test [4], in [7] and in test [8] was “inactive” throughout. For the same compound, the outcome in test [9] was inactive. Moreover, the Potency in test [5] was 59.8 µM (active) and inactive.

Consider `C=C(C)CC(C)(C)C`, for which the Potency entry in test [1], in test [2], in [3], in test [4], in test [7] and in test [8] was “inactive” in each case.

Turning to `CC(COCC(C)OC(=O)c1ccccc1)OC(=O)c1ccccc1` (stereo not drawn), the Potency result in test [1], in test [2], in [10], in [3], in [4] and in test [7] was “inactive” each time. Further, the Potency result in test [8] is “inactive”.

On to `CC(=O)OCCC(C)C`, for which the Potency entry in test [1], in test [2], in test [10], in test [3], in test [4] and in [8] was “inactive” each time.

Turning to `O=Cc1ccc(CO)o1`, the Potency result in [1], in test [2], in test [3], in test [4], in [5] and in [6] was “inactive” each time. Moreover, the Potency entry in test [7] and in test [8] was “inactive” throughout.

With `O=C(c1ccccc1)c1ccc(O)c(O)c1O`, the Potency entry in [3], in test [4] and in [5] was “inactive” each time. Moreover, the Potency in test [8] was 61.6 µM (active).

Consider `Cc1ccccc1Cl`, for which the Potency result in test [3], in test [4], in test [5], in test [6], in [7] and in test [8] was “inactive” throughout. For the same compound, the result in [9] was inactive.
